Results on 35 molecules are retold here after the supplement of paper PMC9492666.

In one assay the test system is HCC1937. Briefly: relative cell viability, compound + erastin, vs DMSO (fraction of DMSO control); higher = less growth inhibition. As to conditions: 72 h.
The next assay has as its system MDA-MB-231. Described as above. The conditions noted are these: 72 h.
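Also: viability read by CCK-8 kit in 96-well plates, part of a combination screen pairing lipid-metabolism-targeting compounds with erastin.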

For the molecule `Cc1cc(SCc2sc(-c3ccc(C(F)(F)F)c(F)c3)nc2C)ccc1OCC(=O)O` + CCOc1ccccc1-n1c(C(C)N2CCN(C(=O)COc3ccc(Cl)cc3)CC2)nc2ccccc2c1=O [erastin], the relative cell viability with HCC1937 is 0.849; with MDA-MB-231, 0.799.
As for `CC(C)(Oc1ccc(C2CC2(Cl)Cl)cc1)C(=O)O` (stereo not given) [Ciprofibrate] + CCOc1ccccc1-n1c(C(C)N2CCN(C(=O)COc3ccc(Cl)cc3)CC2)nc2ccccc2c1=O [erastin], the results for the relative cell viability in the assay on HCC1937 and in the assay with MDA-MB-231 were 0.848 and 0.628, respectively.
Turning to `Nc1ncnc2c1ncn2C1OC(COP(=O)(O)O)C(O)C1O` (stereo not given) [Adenosine 5'-monophosphate monohydrate] + CCOc1ccccc1-n1c(C(C)N2CCN(C(=O)COc3ccc(Cl)cc3)CC2)nc2ccccc2c1=O [erastin], the relative cell viability with HCC1937 is 0.97; with MDA-MB-231, 1.07.
On to `COC(=O)c1cc(Cl)c(O)c(S(=O)(=O)Nc2cc(-c3ccccc3)c(F)cc2F)c1` + CCOc1ccccc1-n1c(C(C)N2CCN(C(=O)COc3ccc(Cl)cc3)CC2)nc2ccccc2c1=O [erastin], for which the relative cell viability with HCC1937 was 0.728; in the assay with MDA-MB-231 it was 0.806.
`O=C(O)CC[C@H](O)C(=O)O` [L-2-Hydroxyglutaric acid disodium] + CCOc1ccccc1-n1c(C(C)N2CCN(C(=O)COc3ccc(Cl)cc3)CC2)nc2ccccc2c1=O [erastin]: the relative cell viability in the assay on HCC1937 was 0.747; with MDA-MB-231, 0.701.
In the case of `CCC(C)(Oc1ccc(C2(c3ccc(OC(C)(CC)C(=O)O)cc3)CCCCC2)cc1)C(=O)O` (stereo not given) [Clinofibrate] + CCOc1ccccc1-n1c(C(C)N2CCN(C(=O)COc3ccc(Cl)cc3)CC2)nc2ccccc2c1=O [erastin], the values for the relative cell viability in the assay with HCC1937 and in the assay with MDA-MB-231 were 0.544 and 0.325, respectively.
With `C[C@]12C=CC(=O)N[C@@H]1CC[C@@H]1[C@@H]2CC[C@]2(C)[C@@H](C(=O)Nc3cc(C(F)(F)F)ccc3C(F)(F)F)CC[C@@H]12` [Dutasteride] + CCOc1ccccc1-n1c(C(C)N2CCN(C(=O)COc3ccc(Cl)cc3)CC2)nc2ccccc2c1=O [erastin], the relative cell viability in the assay on HCC1937 amounted to 0.573; in the assay with MDA-MB-231, 0.596.
Consider `Cc1nc2ccc(C(=O)N3CCC4(CC3)CC(=O)c3c(cnn3C(C)C)C4)cc2[nH]1` + CCOc1ccccc1-n1c(C(C)N2CCN(C(=O)COc3ccc(Cl)cc3)CC2)nc2ccccc2c1=O [erastin], for which the relative cell viability in the assay with HCC1937 stood at 0.619; in the assay with MDA-MB-231, 0.733.
For `Oc1ccc(/C=C/c2cc(O)cc(O)c2)cc1` [Resveratrol] + CCOc1ccccc1-n1c(C(C)N2CCN(C(=O)COc3ccc(Cl)cc3)CC2)nc2ccccc2c1=O [erastin], the relative cell viability with HCC1937 came out at 0.635; in the assay with MDA-MB-231 it was 0.853.
On to `Cc1coc2c1C(=O)C(=O)c1c-2ccc2c(C)cccc12` [Tanshinone I] + CCOc1ccccc1-n1c(C(C)N2CCN(C(=O)COc3ccc(Cl)cc3)CC2)nc2ccccc2c1=O [erastin], for which the relative cell viability came out at 0.226 with HCC1937 and 0.396 with MDA-MB-231.
Turning to `Cc1cc(N2C[C@@H](C)N[C@@H](C)C2)ncc1-c1ccc(-c2nc3c(ccn3C)c(=O)[nH]2)cc1` + CCOc1ccccc1-n1c(C(C)N2CCN(C(=O)COc3ccc(Cl)cc3)CC2)nc2ccccc2c1=O [erastin], the relative cell viability is 0.506 in the assay on HCC1937 and 0.551 in the assay on MDA-MB-231.
On to `C/C=C(\CC[C@@H](C)[C@H]1CC[C@H]2[C@@H]3CC=C4C[C@@H](O)CC[C@]4(C)[C@H]3CC[C@]12C)C(C)C` [Fucosterol] + CCOc1ccccc1-n1c(C(C)N2CCN(C(=O)COc3ccc(Cl)cc3)CC2)nc2ccccc2c1=O [erastin], for which the results for the relative cell viability with HCC1937 and with MDA-MB-231 were 0.685 and 0.881, respectively.
`CC[C@H]1[C@@H](O)[C@@H]2[C@H](CC[C@]3(C)[C@@H]([C@H](C)CCC(=O)O)CC[C@@H]23)[C@@]2(C)CC[C@@H](O)C[C@@H]12` [Obeticholic Acid] + CCOc1ccccc1-n1c(C(C)N2CCN(C(=O)COc3ccc(Cl)cc3)CC2)nc2ccccc2c1=O [erastin]: the relative cell viability in the assay on HCC1937 worked out at 0.616; in the assay on MDA-MB-231, 0.771.
For the molecule `O=C(CCCCc1ccc2c(c1)OCO2)N1CCCCC1` + CCOc1ccccc1-n1c(C(C)N2CCN(C(=O)COc3ccc(Cl)cc3)CC2)nc2ccccc2c1=O [erastin], the relative cell viability in the assay on HCC1937 is 0.549; with MDA-MB-231 it was 0.35.
As for `C=CCc1ccc(O)c(-c2cc(CC=C)ccc2O)c1` [Magnolol] + CCOc1ccccc1-n1c(C(C)N2CCN(C(=O)COc3ccc(Cl)cc3)CC2)nc2ccccc2c1=O [erastin], the values for the relative cell viability with HCC1937 and in the assay on MDA-MB-231 were 0.99 and 1.02, respectively.
Consider `COc1cccc(CNc2ccc(S(=O)(=O)Nc3nc4ccccc4s3)cc2)c1O` + CCOc1ccccc1-n1c(C(C)N2CCN(C(=O)COc3ccc(Cl)cc3)CC2)nc2ccccc2c1=O [erastin], for which the relative cell viability worked out at 0.639 in the assay with HCC1937 and 0.68 with MDA-MB-231.
On to `N#Cc1c(O)c2c(-c3ccc(-c4ccccc4O)cc3)csc2[nH]c1=O` + CCOc1ccccc1-n1c(C(C)N2CCN(C(=O)COc3ccc(Cl)cc3)CC2)nc2ccccc2c1=O [erastin], for which the figures for the relative cell viability with HCC1937 and in the assay with MDA-MB-231 were 0.521 and 0.51, respectively.
Regarding `CCN(CC)CCN(Cc1ccc(-c2ccc(C(F)(F)F)cc2)cc1)C(=O)Cn1c(SCc2ccc(F)cc2)nc(=O)c2c1CCC2` [Darapladib] + CCOc1ccccc1-n1c(C(C)N2CCN(C(=O)COc3ccc(Cl)cc3)CC2)nc2ccccc2c1=O [erastin], the relative cell viability in the assay with HCC1937 came out at 0.0574; with MDA-MB-231, 0.296.
Consider `COC(=O)c1sccc1S(=O)(=O)Nc1ccc(Nc2ccccc2)cc1OC` + CCOc1ccccc1-n1c(C(C)N2CCN(C(=O)COc3ccc(Cl)cc3)CC2)nc2ccccc2c1=O [erastin], for which the relative cell viability with HCC1937 was found to be 0.529; in the assay with MDA-MB-231, 1.1.
As for `Cc1cccc(Nc2cc(Cl)nc(SCC(=O)O)n2)c1C` [Pirinixic Acid] + CCOc1ccccc1-n1c(C(C)N2CCN(C(=O)COc3ccc(Cl)cc3)CC2)nc2ccccc2c1=O [erastin], the relative cell viability with HCC1937 was found to be 0.602; with MDA-MB-231, 0.74.
Consider `O=C(c1ccc(NS(=O)(=O)c2cccc3cccnc23)cc1)N1CCN(CC2CC2)CC1` [Mitapivat] + CCOc1ccccc1-n1c(C(C)N2CCN(C(=O)COc3ccc(Cl)cc3)CC2)nc2ccccc2c1=O [erastin], for which the relative cell viability with HCC1937 came out at 0.596; with MDA-MB-231 it was 0.638.
On to `N[C@@H](Cc1c[nH]cn1)C(=O)O` [histidine] + CCOc1ccccc1-n1c(C(C)N2CCN(C(=O)COc3ccc(Cl)cc3)CC2)nc2ccccc2c1=O [erastin], for which the relative cell viability in the assay on HCC1937 worked out at 0.592; with MDA-MB-231, 0.706.
As to `O=C(CBr)c1ccc(O)cc1` [PTP Inhibitor I] + CCOc1ccccc1-n1c(C(C)N2CCN(C(=O)COc3ccc(Cl)cc3)CC2)nc2ccccc2c1=O [erastin], the relative cell viability is 0.717 in the assay with HCC1937 and 0.64 in the assay on MDA-MB-231.
In the case of `O=C(Nc1ccccc1)c1cc([N+](=O)[O-])ccc1Cl` + CCOc1ccccc1-n1c(C(C)N2CCN(C(=O)COc3ccc(Cl)cc3)CC2)nc2ccccc2c1=O [erastin], the relative cell viability in the assay on HCC1937 came to 0.71; with MDA-MB-231 it was 0.706.
Take `CC(C)c1onc(-c2c(Cl)cccc2Cl)c1COc1ccc(/C=C/c2cccc(C(=O)O)c2)c(Cl)c1` + CCOc1ccccc1-n1c(C(C)N2CCN(C(=O)COc3ccc(Cl)cc3)CC2)nc2ccccc2c1=O [erastin]: the relative cell viability in the assay on HCC1937 was 0.722; with MDA-MB-231, 0.762.
For `CC(C)(O)[C@@H]1Cc2cc3ccc(=O)oc3cc2O1` [marmesin] + CCOc1ccccc1-n1c(C(C)N2CCN(C(=O)COc3ccc(Cl)cc3)CC2)nc2ccccc2c1=O [erastin], the results for the relative cell viability in the assay on HCC1937 and in the assay with MDA-MB-231 were 0.645 and 0.646, respectively.
With `COc1cc(C(C)=O)ccc1O` [Acetovanillone] + CCOc1ccccc1-n1c(C(C)N2CCN(C(=O)COc3ccc(Cl)cc3)CC2)nc2ccccc2c1=O [erastin], the relative cell viability in the assay with HCC1937 is 0.508; in the assay with MDA-MB-231, 0.666.
`O=C1c2cc(CO)cc(O)c2C(=O)c2c(O[C@@H]3O[C@H](CO)[C@@H](O)[C@H](O)[C@H]3O)cccc21` [Aloe-emodin-8-O-beta-D-glucopyranoside] + CCOc1ccccc1-n1c(C(C)N2CCN(C(=O)COc3ccc(Cl)cc3)CC2)nc2ccccc2c1=O [erastin]: the relative cell viability with HCC1937 is 0.493; in the assay with MDA-MB-231, 0.704.
For the molecule `CCC(=O)O[C@]1(C(=O)CCl)[C@@H](C)C[C@H]2[C@@H]3C[C@H](F)C4=CC(=O)C=C[C@]4(C)[C@@]3(F)[C@@H](O)C[C@@]21C` [Halobetasol Propionate] + CCOc1ccccc1-n1c(C(C)N2CCN(C(=O)COc3ccc(Cl)cc3)CC2)nc2ccccc2c1=O [erastin], the relative cell viability came to 0.708 in the assay with HCC1937 and 0.973 with MDA-MB-231.
In the case of `CC[C@H](C)C(=O)O[C@H]1CCC=C2C=C[C@H](C)[C@H](CC[C@@H]3C[C@@H](O)CC(=O)O3)[C@H]21` [Mevastatin] + CCOc1ccccc1-n1c(C(C)N2CCN(C(=O)COc3ccc(Cl)cc3)CC2)nc2ccccc2c1=O [erastin], the relative cell viability in the assay with HCC1937 stood at 0.6; in the assay with MDA-MB-231, 0.434.
On to `CC[C@H](C)C(=O)O[C@H]1C[C@@H](C)C=C2C=C[C@H](C)[C@H](CC[C@@H]3C[C@@H](O)CC(=O)O3)[C@H]21` [Lovastatin] + CCOc1ccccc1-n1c(C(C)N2CCN(C(=O)COc3ccc(Cl)cc3)CC2)nc2ccccc2c1=O [erastin], for which the relative cell viability was 0.804 in the assay with HCC1937 and 0.569 with MDA-MB-231.
Take `C[C@H](CCCC(C)(C)O)[C@H]1CC[C@H]2[C@@H]3CC=C4C[C@@H](O)CC[C@]4(C)[C@H]3CC[C@]12C` [25-Hydroxycholesterol] + CCOc1ccccc1-n1c(C(C)N2CCN(C(=O)COc3ccc(Cl)cc3)CC2)nc2ccccc2c1=O [erastin]: the relative cell viability came to 0.745 in the assay on HCC1937 and 0.483 in the assay on MDA-MB-231.
For `CC(C)(Oc1ccc(Cl)cc1)C(=O)O` [Clofibric acid] + CCOc1ccccc1-n1c(C(C)N2CCN(C(=O)COc3ccc(Cl)cc3)CC2)nc2ccccc2c1=O [erastin], the relative cell viability in the assay with HCC1937 amounted to 0.923; in the assay with MDA-MB-231, 0.592.
Consider `CCN(CC)c1ccc(C=NNC(=O)c2ccncc2)c(O)c1` + CCOc1ccccc1-n1c(C(C)N2CCN(C(=O)COc3ccc(Cl)cc3)CC2)nc2ccccc2c1=O [erastin], for which the relative cell viability in the assay with HCC1937 was 0.254; in the assay with MDA-MB-231, 0.677.
On to `O=C(O)C(O)Cc1ccc(O)c(O)c1` (stereo not given) [Sodium Danshensu] + CCOc1ccccc1-n1c(C(C)N2CCN(C(=O)COc3ccc(Cl)cc3)CC2)nc2ccccc2c1=O [erastin], for which the relative cell viability in the assay with HCC1937 came to 0.746; in the assay with MDA-MB-231, 0.968.
